Test results published in PubChem BioAssay (EPA / NIEHS).
Active and inactive are the calls of the source. Rule for the calls: active = hit-call score of the fitted dose curve at least 0.9, where 1 is the maximum; inactive = score below 0.9.

Columns and labels:
Details in all cases: mRNA level, 48 h; actives raise or lower the signal
[1] = read-out: sulfotransferase 2A1 (SULT2A1), SULT2A1 (gene 6822); assay: LTEA_HepaRG_SULT2A1: Life Technologies and Expression Analysis (LTEA) Assay for sulfotransferase 2A1 (SULT2A1) using HepaRG (AID 2283531)
Outline: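 Cells were plated and cultured 48 h, switched to serum-free induction medium, then dosed in duplicate for 48 h (8 concentrations, max 100 uM). RNA was isolated and SULT2A1 expression measured by qRT-PCR; gain or loss of signal fitted relative to DMSO.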

[2] = read-out: Transforming Growth Factor (TGFA), TGFA (gene 7039); assay: LTEA_HepaRG_TGFA: Life Technologies and Expression Analysis (LTEA) Assay for Transforming Growth Factor (TGFA) using HepaRG (AID 2283532)
Outline: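 Differentiated HepaRG cells exposed 48 hours in serum-free induction medium, 0.5% DMSO vehicle, 8-point half-log series from 100 uM, in duplicate. TGFA mRNA by TaqMan qRT-PCR, normalised to ACTB, GAPDH, POLR2A; bidirectional fit versus DMSO.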

[3] = read-out: Transforming Growth Factor (TGFB1), TGFB1 (gene 7040); assay: LTEA_HepaRG_TGFB1: Life Technologies and Expression Analysis (LTEA) Assay for Transforming Growth Factor (TGFB1) Transporter using HepaRG (AID 2283533)
Outline: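 Expression change of TGFB1 in human HepaRG cells is measured after a 48 h chemical exposure, up to 100 uM in 0.5% DMSO vehicle. Curves are fitted in both directions relative to the DMSO baseline.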

TIMP1, TIMP1 (gene 7076) = assay: LTEA_HepaRG_TIMP1: Life Technologies and Expression Analysis (LTEA) Assay for TIMP1 using HepaRG (AID 2283534)
Outline: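 We dosed human liver HepaRG cultures for 48 hours with up to 100 uM test chemical and measured TIMP1 expression by qRT-PCR. Activity in either direction is fitted relative to the 0.5% DMSO vehicle.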

[4] = read-out: Tumor necrosis factor receptor 1 (TNFRSF1A), TNFRSF1A (gene 7132); assay: LTEA_HepaRG_TNFRSF1A: Life Technologies and Expression Analysis (LTEA) Assay for Tumor necrosis factor receptor 1 (TNFRSF1A) using HepaRG (AID 2283535)
Outline: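 Expression of TNFRSF1A in human HepaRG liver cells was measured by qRT-PCR 48 h after chemical dosing (maximum 100 uM). Bidirectional curve fitting used 0.5% DMSO as baseline.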

[5] = read-out: Thyroid Hormone Responsive (THRSP), THRSP (gene 7069); assay: LTEA_HepaRG_THRSP: Life Technologies and Expression Analysis (LTEA) Assay for Thyroid Hormone Responsive (THRSP) using HepaRG (AID 2283536)
Outline: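 Differentiated HepaRG cells treated 48 h in serum-free induction medium with 8 half-log concentrations up to 100 uM (0.5% DMSO), duplicates. THRSP mRNA by TaqMan qRT-PCR normalised to ACTB, GAPDH, POLR2A; bidirectional fit versus DMSO.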

[6] = read-out: UDP glucuronosyltransferase (UGT1A1), UGT1A1 (gene 54658); assay: LTEA_HepaRG_UGT1A1: Life Technologies and Expression Analysis (LTEA) Assay for UDP glucuronosyltransferase (UGT1A1) using HepaRG (AID 2283538)
Outline: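 Human liver HepaRG cultures receive test chemical for 48 h, up to 100 uM in 0.5% DMSO, with phenobarbital induction controls. UGT1A1 mRNA is measured by qRT-PCR and normalized to ACTB, GAPDH and POLR2A.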

[7] = read-out: UDP glucuronosyltransferase (UGT1A6), UGT1A6 (gene 54578); assay: LTEA_HepaRG_UGT1A6: Life Technologies and Expression Analysis (LTEA) Assay for UDP glucuronosyltransferase (UGT1A6) using HepaRG (AID 2283539)
Outline: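 Endpoint is UGT1A6 transcript induction or loss in a human liver cell line, quantified by TaqMan qRT-PCR 48 h after dosing. Concentrations ran from 100 uM downward in half-log steps in 0.5% DMSO; activity was fitted in both directions versus vehicle.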

[8] = read-out: X-box binding protein 1 (XBP1), XBP1 (gene 7494); assay: LTEA_HepaRG_XBP1: Life Technologies and Expression Analysis (LTEA) Assay for X-box binding protein 1 (XBP1) using HepaRG (AID 2283540)
Outline: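 Human HepaRG monolayers receive test chemical for 48 h across an eight-point half-log series starting at 100 uM. XBP1 mRNA gain or loss is scored against DMSO by qRT-PCR.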

[9] = read-out: Cellular tumor antigen p53 (Homo sapiens) (UniProt P04637); assay: LTEA_HepaRG_TP53: Life Technologies and Expression Analysis (LTEA) Assay for Tumor Protein P53 (TP53) using HepaRG (AID 2283537)
Description: LTEA_HepaRG is a cell based, multiplexed-readout assay that uses HepaRG, a human liver cell line, with measurements taken at 48 hours after chemical dosing on a 96-well plate.LTEA_HepaRG_TP53 is one of 102 assay component(s) measured in the LTEA HepaRG cell culture assay. It is a marker of Oxidative Stress.Data from the assay component LTEA_HepaRG_TP53 was analyzed into 1 endpoint. This assay endpoint, LTEA_HepaRG_TP53, was analyzed with bidirectional fitting relative to DMSO as the negative control and baseline of activity. Using a type of inducible reporter, measures of mRNA induction for gain or loss-of-signal activity can be used to understand regulation of transcription factor activity. To generalize the intended target to other relatable targets, this assay endpoint is annotated to the dna binding intended target family, where the subfamily is tumor suppressor.
A total of 1060 chemcials from the ToxCast library were tested in eight-point concentration-response experiments. Cell culture and cytotoxicity assays were conducted at Thermo Fisher Scientific's Custom Services facility (Madison, WI). A single lot of human HepaRG cells (Thermo Fisher Scientific, Frederick, MD) was used for the cell culture experiments. 96-well format collagen type I coated plates of human HepaRG cells were prepared using established methods. Briefly, cryopreserved HepaRG cells were thawed, plated at a density of approximately 100,000 cells/well in HepaRG Thaw, Plate, and General Purpose media (HPRG770, Thermo Fisher Scientific), and incubated for 48 hours. 0.5% DMSO was selected as vehicle control to balance the requisite need of DMSO in HepaRG cultures to maintain differentiation (for example, baseline metabolism, proportions of hepatocytes vs. cholangiocytes), while enabling further hepatic receptor pathway activation (for example, PXR and CAR) in response to chemical exposure. 48 hours after plating, the culture medium was replaced with HepaRG Serum-Free Incudtion Media. Cells were exposed to each test chemical in duplicate and maintained in CO2 incubators for another 48 hours. Chemical plates were thawed to room temperature and 200x concentrations of treatment groups were prepared. 8-point conentration-reponse curves were made with the highest exposure at 100 uM, followed by half-log dilutions, all in 0.5% DMSO. Each test plate contained variouse controls, induction positive controls (1mM phenobarbital), cytotoxicity positive controls ([…] aflatoxin B1), vehicle controls (0.5% DMSO), and total lysis controls (0.5% DMSO). […] Fluidigm's 96.96 Dynamic ArrayTM (Fluidigm, Amsterdam, the Netherlands) technology was used for gene expression analyses by quantitative reverse transcription polymerase chain reaction (qRT-PCR, performed by Quintiles/Expression Analysis, Durham, NC)89. […]

Measured: AC50

Chain of Cellular tumor antigen p53 (Homo sapiens) (P04637 whole entry, looked up): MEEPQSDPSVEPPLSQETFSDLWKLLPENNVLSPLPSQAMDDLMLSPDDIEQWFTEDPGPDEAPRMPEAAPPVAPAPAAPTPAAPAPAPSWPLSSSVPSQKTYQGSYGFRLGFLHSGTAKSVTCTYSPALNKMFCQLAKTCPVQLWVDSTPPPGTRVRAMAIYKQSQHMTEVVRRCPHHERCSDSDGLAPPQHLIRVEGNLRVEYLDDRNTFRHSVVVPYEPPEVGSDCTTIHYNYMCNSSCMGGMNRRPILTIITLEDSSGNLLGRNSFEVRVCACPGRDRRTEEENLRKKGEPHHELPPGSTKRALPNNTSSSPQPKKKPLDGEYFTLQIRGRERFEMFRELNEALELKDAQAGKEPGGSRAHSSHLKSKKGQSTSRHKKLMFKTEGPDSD

OCC(CO)(CBr)CBr
not listed: [9]
inactive: all other assays above

CCCCCCCCCCCCCCC
active: [6] 19.8 µM
not listed: [9]
inactive: all other assays above

CCC(C)c1ccccc1O (stereo not drawn)
not listed: [9]
inactive: all other assays above

Cc1[nH]nc2c1N=C(c1ccccc1Cl)c1cc([N+](=O)[O-])ccc1N2
inactive: [6]
active: [1] 28.3 µM | [2] 50 µM | [3] 1.74 µM | TIMP1, TIMP1 (gene 7076) 2.38 µM | [4] 12.4 µM | [5] 8.84 µM | [7] 86.8 µM | [8] 3.64 µM

N=C(N)c1ccc(OCCCCCOc2ccc(C(=N)N)cc2)cc1
active: [1] 12.6 µM | [2] 11 µM | [3] 69.8 µM | TIMP1, TIMP1 (gene 7076) 43.8 µM | [4] 30.5 µM | [5] 8.04 µM | [6] 4.48 µM | [7] 37.8 µM | [8] 28.5 µM

CN(Cc1cnc2nc(N)nc(N)c2n1)c1ccc(C(=O)N[C@@H](CCC(=O)O)C(=O)O)cc1
active: [1] 0.266 µM | [5] 0.167 µM | [8] 0.0944 µM
not listed: [9]
inactive: all other assays above

O=C(c1ccccc1)c1ccccc1
active: [6] 4.85 µM
inactive: all other assays above

CC(=O)Nc1ccc(O)cc1
not listed: [9]
inactive: all other assays above
